SW480 rereplic – induces DNA re-replication in SW480 colon adenocarcinoma cells. SW480 DNA re-replication, Hoechst DNA content imaging, 48 h. hit rate 1.8% among 340,000. Potency, µM (doses to about 46.1 µM), without a hit: top-dose re-replication activation, hits mostly activators; also: potency is read from the fitted curve at half-maximal effect; % of control where 0% means no effect; nearly all actives have a fitted effect of over 55% in size
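SW480 cells exposed to compounds for 48 hr at 37 C, 5% CO2, then Hoechst-stained 40 min. Nuclear DNA content imaged by fluorescence scanning (405 nm excitation, 500-530 nm emission); re-replication scored as increased high-intensity nuclei.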
D3 ag – agonists of human D3 dopamine receptor | D3R DiscoveRx beta-arrestin cells, luminescence, 90 min | max activation, % | hit rate 0.58% among 410,000; in the data active = max activation above about 30%; also: 0% is about no effect
Target sequence (P35462 whole entry, looked up): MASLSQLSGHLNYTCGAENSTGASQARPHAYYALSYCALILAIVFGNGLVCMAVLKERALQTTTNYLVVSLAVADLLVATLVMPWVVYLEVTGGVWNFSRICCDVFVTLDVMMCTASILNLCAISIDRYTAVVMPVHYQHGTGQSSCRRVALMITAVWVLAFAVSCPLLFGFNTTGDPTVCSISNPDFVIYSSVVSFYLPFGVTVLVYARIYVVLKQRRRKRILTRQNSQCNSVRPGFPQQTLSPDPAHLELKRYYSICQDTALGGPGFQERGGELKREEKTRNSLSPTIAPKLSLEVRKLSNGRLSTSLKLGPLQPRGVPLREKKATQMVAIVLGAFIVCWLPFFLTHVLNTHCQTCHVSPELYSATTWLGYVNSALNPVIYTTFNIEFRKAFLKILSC
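Cells at 1500/well, incubated overnight, then treated with pinned compounds (dopamine as control) for 90 min at 37 degrees C. DiscoveRx reagent added for 30 - 60 minutes at room temperature; luminescence read.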
DRD3 antagonist – blocks the human D3 dopamine receptor; D3R cells, DiscoveRx beta-arrestin luminescence, antagonist mode; hits give low values; max response, negative = inhibition, %; hit rate 2.5% among 360,000; AID 652054; in the data active = max response below about -50%; inconclusive = no clear call, values can overlap the other calls; also: % is scaled to controls: 0 for no effect and ±100 for the full control effect
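Cells expressing the human receptor were seeded at 1500 cells/well, incubated overnight at 37 degrees C in 5% CO2, then exposed to library compounds with dopamine controls for 90 minutes at 37 degrees C before luminescent detection.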
KB-V1 MDR tox – KB-V1 MDR subline cytotoxicity; KB-V1 MDR cells viability, CellTiter-Glo, 72 h; Potency, µM (top dose mostly 46.1 µM), usual class: cytotoxic; hit rate 3.4% among 400,000; AID 1347076; also: potency is read from the fitted curve at half-maximal effect; % is scaled to controls: 0 for no effect and ±100 for the full control effect; nearly all actives have a fitted effect of over 60% in size
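Potencies derive from concentration-effect curves fitted to normalized luminescence (CellTiter-Glo) of KB-V1 cells treated for 72 h at 37 degrees C in phenol-red-free DMEM containing 10% FBS.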
KB-3-1 cytotox – KB-3-1 parental cell cytotoxicity; KB-3-1 viability, CellTiter-Glo ATP luminescence, 72 h; Potency, µM (doses to about 46.1 µM), hits mostly cytotoxic; hit rate 1.4% among 400,000; also: potency is read from the fitted curve at half-maximal effect; % is scaled to controls: 0 for no effect and ±100 for the full control effect; nearly all actives have a fitted effect of over 60% in size
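Using CellTiter-Glo luminescence, growth of non-resistant KB-3-1 adenocarcinoma cells is assessed 72 h after pin-tool compound addition at 37 °C. Normalized responses across the concentration series yield fitted curves.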
MCF10A rerep – induces DNA re-replication in MCF 10a normal breast cells | hit rate 2.9% among 350,000 | AID 624296 | Potency, µM (top dose mostly 46.1 µM), without a hit: at the highest dose activity, positive = re-replication, most hits filed as activators | MCF 10A DNA re-replication, Hoechst nuclear intensity, 48 h; also: potency is read from the fitted curve at half-maximal effect; % of control where 0% means no effect; nearly all actives have a fitted effect of over 50% in size
An asterisk follows results filed as active; ! = not confirmed by another sample; [ ] = another dose, or the depositor's remark. Most compounds without a hit are left out; they make up all but 8.9% or so of the library. Unless noted, calls follow the shape of the dose curve; as a rule, active = well fitted curve in the direction sought with a large enough effect; inconclusive = small, poorly fitted or top-dose-only effect, or another doubt; inactive = no such curve, though single readings can be large; an effect the other way counts as inactive or inconclusive.

Screening O=S(=O)(NCCc1cn2ccsc2n1)c1ccc(Cl)cc1 returned D3 ag -18.
Screening CCOC(=O)N1CCN(Cc2ccc(O)c3ncccc23)CC1 returned SW480 rereplic 5.8µM*, D3 ag -8, DRD3 antagonist inconclusive, KB-V1 MDR tox inactive, KB-3-1 cytotox inconclusive and MCF10A rerep 21µM*.
COc1cc(C2c3cc4c(cc3OC(NCCc3ccccc3)C2C)OCO4)cc(OC)c1OC (centres undefined) was read as SW480 rereplic 1µM*, D3 ag -1, DRD3 antagonist -7, KB-V1 MDR tox 2.9µM*, KB-3-1 cytotox 4.1µM* and MCF10A rerep 1µM*.
`O=C(C[n+]1cc(Br)cc(Br)c1)c1ccc(I)cc1` gave KB-V1 MDR tox inactive and KB-3-1 cytotox inconclusive.
Screening Cc1ccc(C(=O)Nc2cccc3ccccc23)o1 returned SW480 rereplic 5.2µM*, D3 ag 6, DRD3 antagonist 6, KB-V1 MDR tox inactive, KB-3-1 cytotox inactive and MCF10A rerep inconclusive.
`Cc1cc(NC(=O)c2ccccc2)n(-c2nc3ccccc3[nH]2)n1` gave SW480 rereplic 6%, D3 ag 6, DRD3 antagonist 1, KB-V1 MDR tox inactive, KB-3-1 cytotox inactive and MCF10A rerep 8%.
Screening Cc1cc(C)c2nc(NCCCNC(=S)NCCCN(C)C)c(C#N)cc2c1 returned SW480 rereplic 12µM*, D3 ag -15, DRD3 antagonist inconclusive, KB-V1 MDR tox inactive, KB-3-1 cytotox inconclusive and MCF10A rerep 18µM*.
CC1CCN(C(=O)CN2c3ccc(C(C)C)cc3-c3ccccc3S2(=O)=O)CC1 was read as D3 ag -12, KB-V1 MDR tox inactive and KB-3-1 cytotox inactive.
`O=c1oc2ccc3ccccc3c2cc1-c1nnc(Nc2cc(C(F)(F)F)ccc2Cl)s1` gave D3 ag 5, KB-V1 MDR tox inconclusive and KB-3-1 cytotox inactive.
Cc1cccc(C(=O)Nc2cccc(OCc3cc(=O)n4c(C)csc4n3)c2)c1 was read as D3 ag -4, KB-V1 MDR tox inactive and KB-3-1 cytotox inactive.
For NC[C@@H]1O[C@@H](O[C@H]2[C@H](O)[C@H](O[C@@H]3O[C@H](CO)[C@@H](O)[C@H](N)[C@@H]3O)[C@@H](N)C[C@H]2N)[C@H](N)C[C@@H]1O the results were SW480 rereplic -10%[20.6 µM] and MCF10A rerep 0%[20.6 µM].
COc1ccc(Cl)cc1C(=O)Nc1sc2c(c1C(=O)OC(C)C)CCCC2 was read as D3 ag 0, KB-V1 MDR tox inactive and KB-3-1 cytotox inactive.
CCN(C[C@H]1N[C@@](C)(C(=O)OC)[C@H]2C(=O)N(C)C(=O)[C@@H]12)C(=O)C1CCCCC1 was read as SW480 rereplic inconclusive, D3 ag 6, DRD3 antagonist 17, KB-V1 MDR tox inactive, KB-3-1 cytotox inactive and MCF10A rerep -5%.
For COc1ccc(-c2cc(=O)c3c(C)cc(O)cc3o2)cc1 the results were SW480 rereplic 1%, D3 ag -2, DRD3 antagonist -11, KB-V1 MDR tox 2.6µM*, KB-3-1 cytotox inactive and MCF10A rerep -4%.
`Cc1cc(C)cc(NC(=O)c2c(C)oc3nc(C)nc(N4CCCC4)c23)c1` gave D3 ag 10.
Cc1ccc(C)c(C(=O)CN2C(=O)NC3(CCc4ccccc43)C2=O)c1 (centres undefined) was read as SW480 rereplic -10%, D3 ag -6, DRD3 antagonist 0, KB-V1 MDR tox inactive, KB-3-1 cytotox inactive and MCF10A rerep 13%.
Screening O=C(COc1ccccc1Cl)OCc1cc(=O)n2nc(C3CC3)sc2n1 returned D3 ag 6, KB-V1 MDR tox inactive and KB-3-1 cytotox inactive.
Screening COc1ccc(-n2c(SC(C)C(=O)Nc3ncc(Cl)cc3Cl)nc3ccccc32)cc1 (centres undefined) returned SW480 rereplic inconclusive, D3 ag 36*, DRD3 antagonist 17, KB-V1 MDR tox 2.1µM*, KB-3-1 cytotox 21µM* and MCF10A rerep inconclusive.
`CNc1cc(CSc2ccc(Cl)cc2)nc(C)n1` gave SW480 rereplic 5.2µM*, D3 ag 3, DRD3 antagonist -12, KB-V1 MDR tox inactive, KB-3-1 cytotox inactive and MCF10A rerep -17%.
For CCc1ccc(-n2c3nc(=O)[nH]c(=O)c-3cc3c(C)nn(-c4ccccc4)c32)cc1 the results were D3 ag 4, KB-V1 MDR tox inactive and KB-3-1 cytotox inactive.
Screening S=C(NCc1ccco1)Nc1ccc(Oc2ccc(Cl)cc2)cc1 returned SW480 rereplic 11%, D3 ag 5, DRD3 antagonist 10, KB-V1 MDR tox inactive, KB-3-1 cytotox inactive and MCF10A rerep 7.3µM*.
CC1CCCCN1C(=O)Cn1c(=O)n(-c2ccc(Cl)cc2)c(=O)c2c3c(sc21)CCC3 (centres undefined) was read as D3 ag -15, KB-V1 MDR tox inactive and KB-3-1 cytotox inactive.
Cc1nnc(NC(=O)c2nc(S(=O)(=O)Cc3ccccc3)ncc2Cl)s1 was read as SW480 rereplic 1%, D3 ag -10, DRD3 antagonist -23, KB-V1 MDR tox inconclusive, KB-3-1 cytotox 10µM*! and MCF10A rerep inconclusive.
`O=C1/C(=C\c2cccnc2)SC(=S)N1C1CCS(=O)(=O)C1` (centres undefined) gave SW480 rereplic inconclusive, D3 ag -7, DRD3 antagonist -21, KB-V1 MDR tox inactive, KB-3-1 cytotox inconclusive and MCF10A rerep 15µM*.
Screening O=C(NCCc1c[nH]c2ccccc12)C(=O)NCC(c1ccco1)N1CCN(c2ccccc2)CC1 (centres undefined) returned SW480 rereplic 3%, D3 ag 41*, DRD3 antagonist 12, KB-V1 MDR tox inconclusive, KB-3-1 cytotox inconclusive and MCF10A rerep 14%.
For COc1cc(C(CCN2CCN(c3ccccc3)CC2)c2c(OC)cc(OC)c3c(C)cc(=O)oc23)cc(OC)c1OC (centres undefined) the results were SW480 rereplic inconclusive, D3 ag -75, DRD3 antagonist -121*, KB-V1 MDR tox inactive, KB-3-1 cytotox inactive and MCF10A rerep inconclusive.

Assay outcomes as filed in PubChem.
